Shown are actives, neighbours in structure and some others; about 3.5% of the full set was active somewhere.
Autofluor counter: compound fluorescence in toxin protease inhibitor counterscreen. AID 624483. hit rate 3.1% among 360,000. compound autofluorescence counterscreen, microsphere flow cytometry; active compounds read high. fluorescence intensity (concentration not given with the values); in the data active = fluorescence intensity above about 16000; inconclusive = no clear call, values can overlap the other calls
Anthrax LF prot: inhibitors of Bacillus anthracis lethal factor protease; hit rate 0.12% among 360,000; multiplex microsphere protease cleavage assay, LF; P15917; inhibition, % at 10 µM; in the data active = inhibition above about 30%; inconclusive = no clear call, values can overlap the other calls; also: plate controls were buffer without enzyme for full effect and enzyme alone for no effect
BJeLR lethal: kills HRASV12-expressing BJeLR cells; BJeLR (HRASV12) viability, CellTiter-Glo ATP luminescence, 48 h; inhibition, % (no concentration beside the values); hit rate 0.17% among 300,000; AID 1554; in the data active = inhibition above about 50%; inconclusive = no clear call, values can overlap the other calls
BoNT-A LC inh2: blocks Botulinum neurotoxin A light chain protease; inhibition, % at 10 µM; AID 588499; hit rate 0.17% among 360,000; multiplex microsphere protease substrate cleavage, flow cytometry; in the data active = inhibition above about 30%; inconclusive = no clear call, values can overlap the other calls; also: plate controls were buffer without enzyme for full effect and enzyme alone for no effect
BoNT-F LC inh: blocks Botulinum neurotoxin F light chain protease. Multiplex microsphere protease cleavage assay, flow cytometry. inhibition, % at 10 µM. hit rate 0.22% among 360,000. AID 588497; in the data active = inhibition above about 35%, passing the limit was not always enough; inconclusive = no clear call, values can overlap the other calls; also: plate controls were buffer without enzyme for full effect and enzyme alone for no effect
BoNT-A LC CP1: BoNT/A light chain protease inhibition | hit rate 3% among 720 | shares compounds with BoNT-F LC inh | multiplex microsphere protease assay, flow cytometry | inhibition, % at 10 µM; in the data active = inhibition above about 32%
BoNT-F LC CP1: BoNT/F light chain protease inhibition | shares compounds with BoNT-F LC inh | multiplex microsphere protease cleavage assay, flow cytometry | inhibition, % at 10 µM | 720 tested, under 10 active | AID 602140
Anthrax LF CP1: inhibitors of Bacillus anthracis lethal factor protease; inhibition, % at 10 µM; shares compounds with BoNT-F LC inh; 720 tested, under 10 active; multiplex microsphere protease cleavage assay, LF; AID 602142
* = called active by the depositor; ? = inconclusive; nt = not tested or not shown; + = active, no number. Unless noted, no rule for the calls is given here.

SMILES	Autofluor counter	Anthrax LF prot	BJeLR lethal	BoNT-A LC inh2	BoNT-F LC inh	BoNT-A LC CP1	BoNT-F LC CP1	Anthrax LF CP1
Cc1cc2cc(CNC(=O)CCC(=O)O)ccc2[nH]1	5908	-10	-9	0	-5	-1	-5	-2
O=C1CNCc2[nH]c3ccccc3c2N1c1ccccc1	9946	21	-1	33*	-8	0	-10	-3
O=C(Nc1cccc(Cl)c1)OC1CCCCc2cccnc21 (configuration not stated)	6207	-8	-8	0	-4	nt	nt	nt
COc1ccc(CN2CCC[C@]3(N[C@H](c4ccccc4)[C@@H]4C(=O)N(C)C(=O)[C@@H]43)C2=O)cc1	2959	-1	nt	-1	-2	nt	nt	nt
O=C(CN1C(=O)NC2(CCc3ccccc32)C1=O)NCc1ccc(F)cc1 (configuration not stated)	4784	-3	nt	-1	-5	nt	nt	nt
Clc1ccc(/C=C/c2ncc[nH]2)c(Cl)c1	3685	-8	2	5	40*	0	-6	-1
O=C(Cc1ccc(Cl)cc1)NC1CCCCCC1	3892	12	-1	-3	40*	0	-4	-3
O=S(=O)(NCc1cccnc1)c1cc(Cl)ccc1Cl	7951	-29	2	34*	37*	1	-6	2
CS(=O)(=O)c1ccc2nc(NC(=O)c3cc(-c4ccccc4)nn3-c3ccccc3)sc2c1	2111	-1	3	0	-5	nt	nt	nt
CC(C)CC(NC(=O)C(NC(=O)OC(C)(C)C)C(C)C)C(N)=O (configuration not stated)	2189	-1	1	0	-1	nt	nt	nt
Cc1[nH]c2ccccc2c1Cc1nnc(SCC(=O)NCc2ccco2)o1	5439	-8	-9	-1	-8	nt	nt	nt
CCC(C)(C)n1nnnc1C(c1cc2cccc(C)c2[nH]c1=O)N1CCCC1 (configuration not stated)	23337*	3	-24	?	4	0	0	-4
COc1cc(CCC(=O)O)on1	3555	4	-1	3	62*	0	-4	-2
CCCNC(=O)c1ccccc1NC(=O)c1ccccc1N(C)S(=O)(=O)c1ccc(C)cc1	12100	1	6	-1	38*	-1	-1	-1
CCOC(=O)N1CCN(C(=O)c2ccc(C)c(S(=O)(=O)Nc3ccccc3)c2)CC1	3457	-2	2	1	34*	0	-3	1
Cc1ccc(C(C(=O)NC2CCCCC2)N(C(=O)c2csnn2)C2CC2)cc1 (configuration not stated)	3773	9	-3	-1	7	nt	nt	nt
O=C(c1ccccc1)N1CCN(Cc2cccc(Oc3ccccc3)c2)CC1	2577	0	-3	4	38*	-1	-2	1
Clc1ccccc1N1CCN(Cc2ccco2)CC1	3623	17	-4	2	50*	-1	-3	-2
CCn1c(=O)n(CC)c2cc(S(N)(=O)=O)c(C)cc21	7485	7	1	8	44*	1	-3	-3
N#Cc1nc(-c2ccccc2F)oc1NCCc1ccccc1	10751	2	-1	?	42*	-3	-2	-4
Cc1cc(C)c(C(=O)OCCNC(=O)c2cccnc2)cc1C	9383	-3	2	1	11	nt	nt	nt
CC1(C)Cc2c(C#N)c(SCC(=O)c3ccccc3)nc(N3CCOCC3)c2CS1	4781	-3	3	0	37*	-1	-2	-4
CC(C)(C)c1ccc(S(=O)(=O)Nc2ccc(C(O)(C(F)(F)F)C(F)(F)F)cc2)cc1	3800	-3	nt	0	-2	nt	nt	nt
CC(=O)NCc1ccc2[nH]c(C)cc2c1	5001	-10	4	2	-8	0	-1	-4
O=C(Nc1c[nH]c(=O)[nH]c1=O)c1cc([N+](=O)[O-])cc([N+](=O)[O-])c1	4035	7	-5	-5	135*	1	76*	1
SMILES	Autofluor counter	Anthrax LF prot	BJeLR lethal	BoNT-A LC inh2	BoNT-F LC inh	BoNT-A LC CP1	BoNT-F LC CP1	Anthrax LF CP1
O=C1CNc2cc(Cl)ccc2N1	3893	0	nt	1	1	nt	nt	nt
Cn1cc(CC(=O)NCCCN2CCCC2)c2ccccc21	3978	8	7	4	36*	1	-2	0
CCN(CC)C(=O)c1ccc(S(=O)(=O)c2ccccc2)cc1	3400	-1	-6	1	43*	-1	-3	0
CCCCNC(=O)N1CCN(Cc2cccc(F)c2)CC1	2283	0	0	0	0	nt	nt	nt
Cc1ccc(NC(=O)CSc2nnc3c(n2)[nH]c2ccccc23)cc1	3731	-8	-1	0	-12	nt	nt	nt
CCN(CC)S(=O)(=O)c1ccc(C)c(C(=O)Oc2cccc(-c3cnc4ccccc4n3)c2)c1	2119	-1	0	6	35*	-2	-5	-7
Cc1nc2nc(Cc3ccccc3)[nH]n2c(=O)c1Cl	4787	3	-6	1	32	1	-5	1
COc1ccc(-c2csc(C(NC(C)=O)c3cccc(F)c3)n2)cc1 (configuration not stated)	2889	-6	nt	0	-2	nt	nt	nt
Cc1ccccc1NC(=O)c1cccnc1	3631	10	-2	3	66*	0	-1	1
O=C(Oc1c(-c2ccccc2)c(=O)n2c3c(cccc13)CC2)c1ccccc1	4779	-10	3	-11	-38	nt	nt	nt
COCCNC(=O)c1sc2ncn(CC(=O)Nc3ccc(C)c(Cl)c3)c(=O)c2c1C	2017	1	7	0	-6	nt	nt	nt
O=C(Nc1cccc(C(F)(F)F)c1)c1sc(Cl)nc1C(F)(F)F	3457	33*	12	0	40*	1	-3	-2
O=C(O)Cn1nc(-c2ccccc2)ccc1=O	3875	-11	-5	2	31	nt	nt	nt
O=C(CCCn1c(=S)[nH]c2cc3c(cc2c1=O)OCO3)NCc1ccccc1Cl	6138	0	6	-1	-5	nt	nt	nt
Cc1nn(-c2ccccc2)c2sc(C(=O)N3CCCCC3)cc12	5079	5	-14	0	38*	2	4	2
COCCCn1c(=O)c2sccc2n(Cc2ccccc2C)c1=O	4011	-3	-6	-1	-30	nt	nt	nt
CCCCCCNC(=O)C(C(=O)OCC)C1CCCCC1 (configuration not stated)	3718	-2	0	0	-4	nt	nt	nt
CCOCCSc1nc2c(c(-c3cccs3)c1C#N)CC/C2=C/c1cccs1	2450	35*	-3	77*	25	37*	3	23
CC(C)(C)c1cc(C(=O)CCN2CCOCC2)cc(C(C)(C)C)c1O	3215	18	-6	-3	5	1	-3	-4

Assay outcomes deposited in PubChem by several laboratories.
